The values that follow come from article PMC5540273 (PLoS ONE, 2017).

The structures appear in SMILES notation.
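Further: KINOMEscan kinase panel screen.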

The subject of the assay is PIM3. To be noted: concentration: 1 μM, replicates: in singlicate; n = 1.
Take `COc1ccc(COc2cc(-n3cnc4ccccc43)sc2C(N)=O)cc1` [GSK1024304]: the “%Inh” value amounted to 0%. The value for `Cc1nnc(-c2ccc3ncc(-c4ccc(S(C)=O)cc4)n3c2)o1` (stereo not drawn) was 0%. The value for `COc1ccc(S(=O)(=O)NC2CCN(c3cc(C)nc(Nc4cccc(C#N)c4)n3)CC2)cc1.O=C(O)C(F)(F)F` [GSK1653539] was 0%; that for `COc1ccc(Nc2nccc(N3CCC(NC(=O)Nc4cccc(C(C)=O)c4)C3)n2)cc1` (stereo not drawn) [GSK1379731] was 0%.

As for `Cc1cccc(-c2nc(Nc3ccc4ncsc4c3)c3ccccc3n2)n1` [GW867588], the “%Inh” value stood at 16%. Next, `C[C@@H](Oc1cc(-n2cnc3ccc(NC(=O)NC(C)(C)C)cc32)sc1C(N)=O)c1ccccc1Cl` [GSK346294]: 0%; `c1ccc(-c2cc(-c3c[nH]nc3-c3ccccn3)ccn2)cc1` [GW576604]: 0%; `CCc1nc(-c2cccc(C)c2)c(-c2ccnc(NCc3ccccc3)c2)s1`: 25%. The value for `COCCNC(=O)c1ccc(-c2cc(C(=O)NC3CC3)cc(F)c2C)cc1` [GW868318] was 29%; that for `N#Cc1ccc(-c2cc(-c3c[nH]nc3-c3ccccn3)ccn2)cc1` [GW693028] was 0%; that for `O=C(Nc1n[nH]c2cc(-c3cccc(F)c3)ccc12)C1CC1` [SB-735464] was 4%. Next, `Cl.Oc1cccc(Nc2ccnc3cc(-c4ccncc4)ccc23)c1` [GW494601]: 0%.

`Cn1cc(-c2ccc3c(c2)CCN3C(=O)Cc2ccccc2Cl)c2c(N)ncnc21` [GSK2608885]: the “%Inh” value is 0%. The value for `CN1c2ccc(CNc3ccc(F)cc3)cc2-c2c(cnn2C)S1(=O)=O` was 5%; that for `O=c1cc(N2CCOCC2)nc2n(Cc3cccc(C(F)(F)F)c3)ccn12` [GSK2297543] was 0%. The value for `Fc1ccc(-c2nn3c(OCC(F)(F)F)cccc3c2-c2ccncc2)cc1` [GW514784] was 0%; that for `COc1cc2c(cc1OC[C@@H](O)CO)ncc1c3ccc(C#N)cc3[nH]c21` was 35%.

On to `Nc1nc(-c2ccc3c(N)n[nH]c3c2)cc(N2CCCC2)n1` [GSK2227430], for which the “%Inh” value turned out to be 0%.

Regarding `Cc1cccc(-c2nc(-c3ccc(S(C)(=O)=O)cc3)sc2-c2ccncc2)c1`, the “%Inh” value was determined as 12%. Next, `NCC(NC(=O)c1cc(-c2cn[nH]c2)c(-c2ccnc3[nH]ccc23)s1)c1ccccc1.O=C(O)C(F)(F)F.O=C(O)C(F)(F)F` (stereo not drawn) [GSK1325775]: 41%; `O=C(Nc1cccc(-c2nn3ncccc3c2-c2ccnc(Nc3cccc(C(F)(F)F)c3)n2)c1)c1c(F)cccc1F` [GSK299495]: 0%. With `O=c1cc(N2CCOCC2)nc2n(Cc3cccc4ccccc34)ccn12` [GSK2333389], the “%Inh” value came to 0%. Next, `CSc1ccc(-c2cc3ncnc(SCC(=O)O)c3s2)cc1`: 0%.

Consider `CC(C)(CN)c1nc(-c2ccc(Cl)c(O)c2)c(-c2ccncc2)[nH]1.O=C(O)C(F)(F)F` [SB-477794], for which the “%Inh” value was found to be 0%. Next, `O=C(NCCNc1ccnc(Nc2ccc(F)cc2)n1)c1cc2ccccc2s1` [GSK1379874]: 0%; `COc1cc2c(cc1OCCN1CCN(C)CC1)ncc1c3ccc(C#N)cc3[nH]c21`: 63%; `Cc1nnc(-c2ccc3occ(-c4ccc(C(C)O)cc4)c3c2)o1` (stereo not drawn): 31%. As to `COc1ccc(Nc2ncc(C#N)c(Nc3ccccc3C(N)=O)n2)cc1N1CCN(C)CC1.Cl` [GSK1558669], the “%Inh” value is recorded as 93.3%. Next, `O=C(NCCCN1CCOCC1)c1cccc(Nc2nccc(Nc3ccc(Oc4ccccc4)cc3)n2)c1` [GW663929]: 4%; `CC(=O)Nc1ccc(COc2ccc(Nc3ccnc4cc(-c5ccccn5)ccc34)cc2)cc1.Cl` [GW440148]: 0%; `c1ccc(-c2n[nH]cc2-c2ccnc3ccccc23)nc1` [GW271431]: 3%. Turning to `COc1ccc(CNC(=O)NC2CCN(c3ccnc(Nc4ccc(OC)cc4)n3)C2)cc1` (stereo not drawn) [GSK1379727], the “%Inh” value was 0%.

As to `O=C(c1ccc(-c2cc(-c3c[nH]nc3-c3ccccn3)ccn2)cc1)N1CCOCC1` [GW812171], the “%Inh” value was 15%.

Regarding `COc1cc(Nc2nccc(N3CCC(NC(=O)c4cccc(NC(C)=O)c4)C3)n2)cc(OC)c1OC` (stereo not drawn) [GSK1379754], the “%Inh” value turned out to be 0%. Next, `CC(C)(C)n1cnc2c(N)ncnc21` [SKF-97359]: 0%. The value for `Cc1c(Cn2c(C)nn3c(=O)cc(N4CCOC(C)C4)nc23)cccc1C(F)(F)F` (stereo not drawn) [GSK2344444] was 0%.
